# Measured values as given in PubChem BioAssay AID651812 (National Center for Advancing Translational Sciences (NCATS), 2012).
# About 650 (31%) of roughly 2,100 compounds were called active. Not shown: some 16% with an inconclusive outcome. This is one part of the list. Values without a mark were called inactive. Calls come from the whole dose curve; as a rule, active = well fitted inhibition curve with a large enough effect; inconclusive = small, poorly fitted or top-dose-only effect; inactive = flat fitted curve, though single readings scatter.
# Experiment: qHTS for inhibitors of Vif-A3G interactions: Cherry picks; note: nearly all actives have a fitted effect of over 80% in size; for activity, negative = fluorescence increase: % of control where 0% means no effect
# Conditions: HeLa A3G-eYFP + Vif (tagged APOBEC3G with the HIV-1 protein that degrades it), 24 h; Potency: eYFP fluorescence increase; series mostly up to 36.9 µM; activity, negative = fluorescence increase: at the top concentration
# Method in brief: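 Cherry-picked compounds tested at several concentrations on A3G-eYFP/Vif HeLa cells for 24 hours; loss of Vif-driven degradation read as eYFP fluorescence by cytometric plate imaging, 488 nm excitation, 500-530 nm emission.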
# Potency is the fitted concentration of half-maximal effect.
SMILES,"activity, negative = fluorescence increase",Potency
O=C(N/N=C/c1ccc([N+](=O)[O-])o1)c1cc(-c2ccc(-c3ccccc3)cc2)nc2ccccc12,-17.5%,
O=S(=O)(Nc1cccc2ncccc12)c1cccs1,-9.28%,
CCN(CC(=O)NCc1ccc(F)cc1)C(=O)/C=C/c1ccc(OC)c(S(=O)(=O)NC(C)C)c1,-20.2%,
COc1cc(Br)c(/C=C(\C#N)c2nc3ccccc3[nH]2)cc1OC,,18.4 µM (active)
CCOc1ccc(N(C)c2ccc(/C=C3/SC(=S)NC3=O)cc2)cc1,,17.7 µM (active)
Cc1ccccc1NC(=O)c1sc2nc3c(c(-c4ccco4)c2c1N)CCC3,-13.1%,
CC(C)OC(=O)c1c2c(n3ccccc13)C(=O)c1ccccc1C2=O,,10.3 µM (active)
CC(=O)c1cccc(-c2ccnc3c2CC(C(=O)Nc2ccc(Cl)cc2)O3)c1 (centres undefined),1.72%,
O=C1/C(=C/c2ccc(O)cc2)SC(=S)N1CC1CCCO1 (centres undefined),2.84% [at 46.1 µM],
Cc1ccc(/C=N/NC(=O)C2COc3ccccc3O2)s1 (centres undefined),-6.59%,
O=c1c2ccccc2nc(/C=C/c2ccc([N+](=O)[O-])o2)n1CCCO,,18.4 µM (active)
O=C(/C=C/c1ccc(Cl)cc1)c1ccc([N+](=O)[O-])o1,-0.183%,
NC(=S)N/N=C/c1cccc(O)c1O,-2.38% [at 46.1 µM],
C=CCNc1nc2cc(-c3cccc(Cl)c3)sc2c(=O)n1C,0.835%,
O=C1/C(=C/c2ccc([N+](=O)[O-])cc2)Oc2cc(O)ccc21,-11.4% [at 46.1 µM],
Cc1ccc2[nH]c3c(c2c1)CN(C(=O)CN1CC(C)OC(C)C1)CC3 (centres undefined),-22.7%,
CN(C)c1ccc(/C=C2\Oc3ccc(C#Cc4cccc(N)c4)cc3C2=O)cc1,,14 µM (active)
Cc1ccc(-c2nc(SCCOc3ccccc3C)n3[nH]c(=O)cc3n2)cc1,6.77% [at 46.1 µM],
O=C(NCc1ccccc1)C1Cc2c(-c3cccc(F)c3)ccnc2O1 (centres undefined),-18%,
CCC(C)Sc1cccc(-c2nc3cc(C)ccn3c2NC2CCCCC2)c1 (centres undefined),10.8% [at 46.1 µM],
O=C(Nc1ccc(N2CCOCC2)cc1)c1cccc2ccccc12,-3.81%,
COc1ccc(NC(=O)C2(C)Cc3c(-c4cccc(C(N)=O)c4)ccnc3O2)cc1 (centres undefined),-5.15%,
Cc1ccc(C(=O)NC(=C(Cl)Cl)S(=O)(=O)c2ccccc2)cc1,-9.1%,
N#CC(C(=S)Nc1ccccc1)c1nc2ccccc2[nH]1 (centres undefined),-46.8% [at 46.1 µM],
Cc1ccc2nc(-c3ccccn3)c(NC3CCCC3)n2c1,9.97% [at 46.1 µM],

SMILES,"activity, negative = fluorescence increase",Potency
CSc1nc(N)c(C#N)c(-c2ccccc2Cl)c1C#N,-4.05%,
Cc1c(C(=O)OC2CCCCC2)[nH]c2c1C(=O)CC(c1ccccc1Cl)C2 (centres undefined),-1.35% [at 46.1 µM],
O=C(NC(=S)Nc1c(Cl)cc(Cl)cc1Cl)c1ccccc1,7.49% [at 46.1 µM],
COc1cc(/C=C2\C(=N)N3N=CSC3=NC2=O)cc(Br)c1OC(=O)c1ccco1,12.1% [at 46.1 µM],
COc1cc(OC)c(C2Nc3cccc4cccc(c34)N2)c(OC)c1,6.18% [at 46.1 µM],
CN(C)c1ccc(/C=C/c2ccnc3ccccc23)c(N)c1,,18.4 µM (active)
CN(C)c1ccc(Nc2nc3ccccc3n3nnnc23)cc1,-25.5% [at 46.1 µM],
COc1cc(C(=O)N/N=C/C2CC=CCC2)cc(OC)c1OC (centres undefined),-2.79%,
Cc1cc(NC(=O)/C(C#N)=C/c2ccc(-c3ccc(SC(F)F)cc3)o2)n(-c2ccccc2)n1,,10.3 µM (active)
COc1ccc2oc(=Nc3ccccc3)c(-c3nc4ccccc4[nH]3)cc2c1,-27.4% [at 46.1 µM],
CCc1ccc(N=Nc2ccc(O)c3[nH]cnc23)cc1,,13 µM (active)
O=C1/C(=C/c2c[nH]c3ccccc23)CCC/C1=C\c1c[nH]c2ccccc12,,18.4 µM (active)
Cc1ccc2[nH]c(C(=O)NN=C3CCCCC3)c(-c3ccccc3)c2c1,0.458%,
C=CCN1C=CC(=CC=C(C#N)C#N)C=C1,,14 µM (active)
Cc1cccc(-c2noc(-c3ccc(NCc4ccco4)c([N+](=O)[O-])c3)n2)c1,,16.4 µM (active)
COc1cc(/C=C2\SC(=Nc3cccnc3)NC2=O)cc(OC)c1OC,-29.3% [at 46.1 µM],
Cc1nc2c3cc(F)ccc3n(Cc3ccccc3F)c2s1,-11.9%,
COc1cc(Cl)c(C)cc1NC(=O)CN1CCN(C(=O)C2CC2)CC1,-5.23%,
CCN(Cc1ccccc1)c1ccc(/C=C(\C#N)c2ccccn2)cc1,-5.57% [at 46.1 µM],
C=CCN=c1scc(-c2ccc(F)cc2)n1/N=C/c1ccccn1,4.34% [at 46.1 µM],
CCOC(=O)c1ccc(NC(=O)CSc2nc(-c3cccs3)cc(C(F)(F)F)c2C#N)cc1,,20.6 µM (active)
O=C1CSC(=S)N1Cc1cccnc1,,16.4 µM (active)
Nc1c(C(=O)C2CC2)sc2nc(-c3cccs3)cc(C(F)(F)F)c12,,2.31 µM (active)
COc1ccc(NC(=O)C2Cc3c(-c4cccc(C(C)=O)c4)ccnc3O2)cn1 (centres undefined),0.238%,
CCC(=O)Nc1nonc1-c1nc2ccccc2n1Cc1ccccc1,-3.53%,

SMILES,"activity, negative = fluorescence increase",Potency
Cc1c(=O)n(OCc2ccc(Cl)cc2)c2ccccc2[n+]1[O-],-13.2%,
COc1ccccc1N=C(C)C1=C(O)CC(c2ccccc2)CC1=O (centres undefined),-7.64%,
O=C(NCc1cccnc1)c1ccc([N+](=O)[O-])o1,-7.07%,
Cc1ccc(-c2cc(-c3ccco3)c3c(N)c(C(=O)NN)oc3n2)cc1,,20.6 µM (active)
O=C1c2ccccc2C(=O)c2c(/C=C/N3CCCCC3)ccnc21,,18.4 µM (active)
CC(=O)c1cccc(NC(=O)/C=C/c2ccc([N+](=O)[O-])s2)c1,,8.2 µM (active)
CCOC(=O)/C(C#N)=C\C=C1C=CN(C)C=C1,,8.2 µM (active)
CCN(CC)c1nc2ccccc2nc1C(C#N)C(=O)NCCc1ccccc1 (centres undefined),,3.66 µM (active)
NC(=O)c1c(Nc2nc3c(F)cccc3s2)sc2c1CCCC2,-22.3%,
CCOC(=O)N1CCC(Nc2nc3ccccc3nc2NS(=O)(=O)c2ccc(Cl)cc2)CC1,0.827% [at 46.1 µM],
CCc1cccc2cc3c(N)c(C(=O)Nc4ccc(S(=O)(=O)N5CCCC5)cc4)sc3nc12,,4.98 µM (active)
Cc1cc(SCC(=O)c2cccs2)nc2ccccc12,-1.59% [at 46.1 µM],
COc1ccc(/C=N/NC(=O)c2[nH]nc3c2CCc2ccccc2-3)cc1OC,-16.8%,
COc1cc(C(=O)N2CC(=O)Nc3ccccc32)cc(OC)c1OC,-5.08%,
Nc1ccccc1C=C1Cc2ccccc2C1=O,,16.4 µM (active)
COc1ccc(-c2n[nH]c(C)c2-c2ccc(OC)c(OC)c2)c(O)c1,-8.88%,
Cn1c2ccccc2c2ccc3c(c21)C(=O)C=CC3=O,-5.19% [at 46.1 µM],
Cc1c(N2C(=O)/C(=C/c3ccc(N(C)C)cc3)N(C)C2=S)c(=O)n(-c2ccccc2)n1C,,18.4 µM (active)
O=C(Cc1cc2ccccc2o1)NCc1ccc(F)cc1,-2.9%,
C[n+]1cc(C(=O)N2CCCCC2)ccc1/C=C/c1c[nH]c2ccccc12,,14 µM (active)
COC(=O)c1cccc(NS(=O)(=O)c2ccc(OC)cc2)c1C,-1.35%,
Cc1cc(/C=C2\SC(=Nc3ccccc3)NC2=O)c(C)n1-c1ccc(S(N)(=O)=O)cc1,-12.8%,
CCOC(=O)c1[nH]c(C)c(C(=O)Nc2cc(OC)ccc2OC)c1C,-9.64%,
CC(OC(=O)/C(C#N)=C/c1ccc(N(C)C)cc1)C(=O)N(C)Cc1ccccc1 (centres undefined),,18.4 µM (active)
C=CCNC(=S)N/N=C/c1ccc(C)cc1C,7.22% [at 46.1 µM],

SMILES,"activity, negative = fluorescence increase",Potency
COc1ccc(S(=O)(=O)N2c3ccccc3OCC2CC(=O)O)cc1 (centres undefined),-10.8%,
O=C(Nc1ccc([N+](=O)[O-])cc1)C(Cc1ccccc1)N1C(=O)c2cccc3cccc(c23)C1=O (centres undefined),,14 µM (active)
CCOC(=O)c1ccc(/C=C2/C=C(c3ccccc3)N(c3ccc(Cl)c(C(=O)O)c3)C2=O)cc1,,20.6 µM (active)
Cc1ccc(C(=O)O)cc1Nc1nc2ccccc2n2nnnc12,-17.3% [at 46.1 µM],
C/C(=N/NC(N)=S)c1ccc(Br)s1,4.29% [at 46.1 µM],
CC(=O)Nc1ccc2c(c1)Cc1ccc(Cl)cc1-2,-2.7% [at 46.1 µM],
CCN(CC)c1ccc(/C=N/NC(=S)NC)c(O)c1,0.353% [at 46.1 µM],
O=[N+]([O-])c1cc(Cl)c2cccnc2c1O,-10.9% [at 46.1 µM],
N#Cc1c(-c2ccccc2F)cc(C2CC2)nc1SCC(=O)c1cccs1,,17.7 µM (active)
COCCNC(=O)C(=O)Nc1ccc2c(c1)N(S(=O)(=O)c1cccs1)CCC2,-0.781%,
C(=Cc1c[nH]c2ccccc12)c1nccc2ccccc12,,18.4 µM (active)
CCOC(=O)c1c(-c2ccc(OC)cc2)csc1/N=C/C1=C(O)CCCC1=O,-5.4% [at 46.1 µM],
Oc1ccccc1-c1nc(NCc2ccccc2)c2ccccc2n1,,20.6 µM (active)
CC(=O)c1cccc(-c2ccnc3c2CC(C(=O)NCC2CC2)O3)c1 (centres undefined),-3.12%,
C=C1C(=O)O[C@@H]2[C@H]1[C@@H](OC(=O)/C(C)=C/C)C/C(C)=C\C(=O)/C=C(\C)[C@@H]2O,-0.207%,
Cc1cc(C)cc(C(=O)N2CC(=O)Nc3ccccc32)c1,-15.5%,
N#Cc1c(C(F)(F)F)cc(-c2ccccc2)nc1SCc1nc(N)nc(N2CCOCC2)n1,,8.2 µM (active)
COc1cc(/C=C/c2ccnc3ccccc23)ccc1N(C)C,,20.6 µM (active)
CC(C)n1cc(/C=C2\NC(=O)N(c3cccc(Cl)c3)C2=O)c2ccccc21,-21.4%,
Cc1cccc(-n2c(N)c(-c3nc4ccccc4n3C)c3nc4ccccc4nc32)c1,-4.05% [at 46.1 µM],
CC(/C=N/NC(=O)c1cc(-c2ccc3ccccc3c2)n[nH]1)=C\c1ccco1,-19.6%,
COc1ccc(/C=N\NC(=O)c2ccccc2F)cc1COc1ccc(F)cc1F,-9.87%,
N#C/C(=C/c1ccc(N2CCCCCC2)o1)c1cccc(F)c1,,3.66 µM (active)
O=C(/C=C/c1ccco1)N1CCc2ccccc21,-6.03% [at 46.1 µM],
